# Measured values from PubChem BioAssay (NCATS).
# Inconclusive results are not listed. The source made the active and inactive calls. Calls follow the shape of the dose curve; as a rule, active = well fitted inhibition curve with a large enough effect; inconclusive = small, poorly fitted or top-dose-only effect; inactive = no such curve, though single readings can be large or run the other way.
# Target: Rap guanine nucleotide exchange factor 3 (Homo sapiens) (UniProt O95398)
# Assay: Counterscreen qHTS for antagonist of cAMP-regulated guanine nucleotide exchange factor 3 (EPAC1) (AID 1645888);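 as to activity change, negative = inhibition: fluorescence loss as bound BODIPY-GDP is released from Rap1B; % of control where 0% means no effect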
# Conditions: Rap1B-BODIPY-GDP nucleotide exchange, fluorescence; series mostly up to 154 µM; activity change, negative = inhibition: at the top concentration
# In short: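 Rap1B-BODIPY-GDP 250 nM + GDP 50 uM; cpds 7-pt, final 9.74 nM–152 uM (activator mode) or from 7.32 nM upwards (inhibitor mode); RT; FI 480/540 nm at 5 and 30 min, then ± cAMP, reread.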
# Potency is read from the fitted curve at half-maximal effect.
# Sequence of Rap guanine nucleotide exchange factor 3 (Homo sapiens) (O95398 whole entry, looked up): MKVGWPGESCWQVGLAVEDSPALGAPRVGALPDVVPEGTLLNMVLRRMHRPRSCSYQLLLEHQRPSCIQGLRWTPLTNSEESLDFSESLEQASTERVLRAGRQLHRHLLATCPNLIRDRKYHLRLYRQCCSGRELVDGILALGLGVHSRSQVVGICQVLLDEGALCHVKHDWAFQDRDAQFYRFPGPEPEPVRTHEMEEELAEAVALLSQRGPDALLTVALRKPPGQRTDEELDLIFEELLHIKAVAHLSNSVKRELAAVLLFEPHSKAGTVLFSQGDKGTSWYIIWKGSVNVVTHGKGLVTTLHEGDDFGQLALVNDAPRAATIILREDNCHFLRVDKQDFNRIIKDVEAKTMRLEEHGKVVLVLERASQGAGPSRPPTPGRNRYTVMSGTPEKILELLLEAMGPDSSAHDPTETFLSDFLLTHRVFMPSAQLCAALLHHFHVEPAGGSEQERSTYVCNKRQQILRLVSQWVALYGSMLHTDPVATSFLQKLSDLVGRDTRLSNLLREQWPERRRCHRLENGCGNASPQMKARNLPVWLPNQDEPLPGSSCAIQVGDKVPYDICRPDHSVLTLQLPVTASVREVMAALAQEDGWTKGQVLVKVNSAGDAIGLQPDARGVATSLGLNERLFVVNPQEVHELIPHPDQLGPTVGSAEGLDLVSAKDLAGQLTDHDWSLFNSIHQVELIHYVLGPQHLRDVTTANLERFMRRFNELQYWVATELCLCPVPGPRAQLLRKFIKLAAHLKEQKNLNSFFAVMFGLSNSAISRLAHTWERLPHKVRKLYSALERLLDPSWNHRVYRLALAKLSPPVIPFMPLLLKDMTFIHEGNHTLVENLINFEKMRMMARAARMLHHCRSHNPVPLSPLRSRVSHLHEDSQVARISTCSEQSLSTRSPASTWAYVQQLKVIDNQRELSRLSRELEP
SMILES,"activity change, negative = inhibition",Potency
COc1cc2cc(Oc3ccc4ccc(=O)oc4c3)c(=O)oc2cc1O,-3.83% [at 30.8 µM] (inactive),
Oc1ccc(Cl)cc1CNc1cccc2cccnc12,11.2% (inactive),
Cc1cccc(C)c1NC(=O)CN1C(=O)S/C(=C\c2cccn2-c2cccc(C(=O)O)c2)C1=O,8.81% (inactive),
O=c1oc2c(O)cccc2cc1-c1nc2ccccc2[nH]1,-8.32% [at 30.8 µM] (inactive),
COc1ccccc1Oc1nc(-c2cccnc2)nc2ccccc12,11.9% (inactive),
O=S(=O)(c1ccc2[nH]c3c(c2c1)CCCC3)N1CCCCC1,0.728% (inactive),
CCN(CC)C1=CC2=CC(=C(C#N)C#N)CCC2CC1 (configuration not stated),430% (inactive),
COc1cccc(Cn2c(=O)c3ccccc3n3nc(C)cc23)c1,48.4% (inactive),
CC(NC1=CC(=O)c2cccnc2C1=O)C(O)c1ccccc1 (configuration not stated),20% (inactive),
CC(=O)N1CCc2nc3sc(C(=O)c4ccc(F)cc4)c(N)c3c(C(F)(F)F)c2C1,37.6% (inactive),
CCOC(=O)[C@H]1[C@H]2COc3ccc(C)cc3[C@@H]2N2C(=O)c3ccc(C)cc3NC(=O)[C@@]12C,7.68% (inactive),
CC1CCN(c2ccc3c(c2)S(=O)(=O)c2cccc(C(=O)NC[C@@H]4CCCO4)c2C3=O)CC1,-5.04% (inactive),
Cc1cc2nc3c(=O)n(Cc4ccccc4)c(=O)[nH]c3nc2cc1N,0.816% [at 30.8 µM] (inactive),
COCCn1c(-c2ccc(OC)cc2)c(-c2ccc(OC)cc2)oc1=O,5.41% (inactive),
OCc1ccc(-c2ccccc2)c(-c2ccccc2)c1,-10.5% (inactive),
O=S(=O)(c1ccccc1)c1nc(Nc2cccc(O)c2)sc1Cl,5.95% (inactive),

SMILES,"activity change, negative = inhibition",Potency
CN(C)c1ccc(/C=C(/C(=O)c2ccc(Cl)cc2Cl)n2cncn2)cc1,79.3% (inactive),
Oc1ccc(Br)cc1CNc1cccc2cccnc12,-5.73% (inactive),
CC1CCCN(C(=O)c2ccc(-c3ccccc3Cl)o2)C1 (configuration not stated),3.93% (inactive),
O=C(O)c1ccc(Nc2nc(-c3cc4ccccc4oc3=O)cs2)cc1O,-3.53% (inactive),
CC(=O)OCCn1c2nc(=O)[nH]c(=O)c-2nc2cc(C)c(C)cc21,,100 µM (active)
N=C1/C(=C\c2ccc(-c3cccc(C(=O)O)c3)o2)C(=O)N=C2SC=C(c3ccccc3)N12,4.85% (inactive),
O=C(c1cc(Cl)ccc1Cl)N1CCc2ccccc21,5.29% (inactive),
Nc1ccc(CSc2ccc(Cl)cc2)c(Cl)c1,17.5% (inactive),
COc1ccc(O)c(C(c2c(C)[nH][nH]c2=O)c2c(C)[nH][nH]c2=O)c1,33.4% (inactive),
N#Cc1ccc(CSc2nc(N)cc(N)n2)cc1,-15.9% (inactive),
O/N=C(/c1ccc(F)cc1)C1CC1c1c(F)cccc1Cl (configuration not stated),-27.6% (inactive),
Cn1cc(-c2cnc3c(NC=O)cc(-c4cccc(C(F)(F)F)c4)cn23)cn1,-21.7% (inactive),
CCOC(=O)c1ccc(/C=C2/C=C(c3ccccc3)N(c3ccc(Cl)c(C(=O)O)c3)C2=O)cc1,16% (inactive),
COC(=O)c1ccc(COc2ccc(/C=C(\C#N)c3nc4ccccc4[nH]3)cc2OC)o1,4.14% (inactive),
Cc1cc(C(=O)CCC(=O)N2CCN(S(=O)(=O)c3ccccc3)CC2)c(C)s1,-3.54% (inactive),
CCOc1ccccc1CN(CCc1ccc2c(c1)OCO2)Cc1ccccn1,2.25% [at 30.8 µM] (inactive),
